Data published in PubChem BioAssay.

Each compound was assayed on Chordin-like protein 2 (CHRDL2) (assay: compounds binding chordin-like 2 – biochemical, small-molecule microarray, 635 nm fluorescence, primary screen (AID 1126;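 further: printed compound slides probed with Chrdl2 protein at 4 µg/mL for 1 h at 4 C; score merges 667 nm emission intensity with signal to noise over three replicate slides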)). Conditions: fluorescence 635 nm, higher = more signal.

Compound	composite z-score
CCCN1C(=O)[C@@]2(CCC(=O)OC(C)(C)C)N=C(c3ccc(OCCCO)cc3)O[C@H]2c2ccccc21	0.345
O=C(O)[C@H]1C[C@H]2C(=O)NCC(=O)N2[C@H]1c1ccc(O)cc1	1.26
CC(C)c1ccc(NN2C(C(O)c3ccc(N(C)C)cc3)C=CC3C(=O)N(c4ccccc4)C(=O)C32)cc1 (stereo unspecified)	-0.0118
CCC[C@@H]1C=C(C(=O)O)[C@H](c2ccc(C)cc2)N1S(=O)(=O)c1ccc(C)cc1	-0.802
CC(C)c1ccc(NN2C(C(O)c3c(F)cccc3Cl)C=CC3C(=O)N(c4ccccc4)C(=O)C32)cc1 (stereo unspecified)	-0.297
CC(C)=CCCC(C)=CC(O)C1C=CC2C(=O)N(c3ccccc3)C(=O)C2N1Nc1ccccc1 (stereo unspecified)	-0.0528
COCC1=C2[C@@H](CCc3ccccc3)OB(O)C[C@@H]2[C@@H]2C(=O)N(Cc3ccccc3)C(=O)[C@@H]2C1	0.137
COC(=O)[C@@]1(Cc2ccc(OC)cc2)[C@H]2c3cc(C(=O)N4CCCC4)n(CCc4c[nH]c5cc(F)ccc45)c3C[C@H]2CN1C(=O)c1ccccc1	-0.703
CC(C)N1CC=CC23O[C@@H]4C=CCOC(=O)[C@@H]4[C@H]2C(=O)N(CCO)[C@@H]3C1=O (stereo partly specified)	-1.59
COC(=O)C(CC#Cc1ccc2c(c1)[C@]1(C(=O)N2)[C@H](c2ccc(OCCO)cc2)N2[C@H](c3ccccc3)[C@H](c3ccccc3)OC(=O)[C@H]2[C@@H]1C(=O)NC[C@H](O)c1ccccc1)C(=O)OC	-0.28
CC(C)NC(=O)[C@@]1(Cc2ccccc2I)c2ccccc2C(=O)N(Cc2ccccc2)[C@H]1c1ccc(CO)cc1	0.325
